A selection: hits, their analogues and other compounds. The true share with any hit is near 2.4%.
POLI inh: DNA polymerase iota (human) inhibition. Potency, µM (titrated, usually from 115 µM), without a hit: at the highest dose activity, negative = inhibition, usual class: inhibitors. Pol iota fluorescent replication assay, 10 min. 390,000 compounds, 1% hits
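Fluorescent replication assay read twice, at 0 min and 10 min after adding 50 nM (final) substrate. Enzyme (10 nM) and compounds were first incubated 15 min at room temperature; enzyme-free buffer wells were negative controls.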
Pol eta inh: inhibitors of human DNA polymerase eta; Q9Y253; recombinant Pol eta, fluorescent DNA replication assay; Potency, µM (series often up to 114 µM), inactives show at the top dose activity change, negative = inhibition, actives largely listed as inhibitors; 390,000 compounds, 1.2% hits; AID 588591; further: on the % scale 0 is the no-effect control and ±100 the full control effect
Target sequence (Q9Y253 whole entry, looked up): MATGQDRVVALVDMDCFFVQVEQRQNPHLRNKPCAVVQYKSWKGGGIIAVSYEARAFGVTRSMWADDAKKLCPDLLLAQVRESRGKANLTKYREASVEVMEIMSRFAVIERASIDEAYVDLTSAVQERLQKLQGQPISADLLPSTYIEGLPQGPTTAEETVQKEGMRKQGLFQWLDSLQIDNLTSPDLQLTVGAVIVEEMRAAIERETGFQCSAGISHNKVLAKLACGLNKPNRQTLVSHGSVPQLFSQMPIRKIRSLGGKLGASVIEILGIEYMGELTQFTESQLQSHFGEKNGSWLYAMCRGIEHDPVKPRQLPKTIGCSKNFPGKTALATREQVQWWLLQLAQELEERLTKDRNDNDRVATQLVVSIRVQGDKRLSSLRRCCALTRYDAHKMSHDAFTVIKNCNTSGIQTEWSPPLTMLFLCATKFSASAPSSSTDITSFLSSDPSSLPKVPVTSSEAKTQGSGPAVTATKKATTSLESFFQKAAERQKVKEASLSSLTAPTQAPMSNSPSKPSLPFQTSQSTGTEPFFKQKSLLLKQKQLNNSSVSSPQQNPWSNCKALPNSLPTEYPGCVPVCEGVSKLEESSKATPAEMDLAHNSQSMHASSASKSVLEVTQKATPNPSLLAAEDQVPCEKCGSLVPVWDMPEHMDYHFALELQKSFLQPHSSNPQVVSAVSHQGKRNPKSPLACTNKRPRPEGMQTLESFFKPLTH
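Pol eta at 10 nM preincubated with compounds 15 min at room temperature; reaction started with fluorescent substrate (50 nM final) and read kinetically at 0 and 10 min.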
POLK inh: inhibitors of human DNA polymerase kappa. purified Pol kappa, fluorescent DNA synthesis assay, 10 min. Potency, µM (highest dose often 107 µM), without a hit: top-dose activity, negative = inhibition, actives largely listed as inhibitors. AID 588579. Q9UBT6. 400,000 compounds, 0.53% hits; further: on the % scale 0 is the no-effect control and ±100 the full control effect
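Activity was followed as the change in fluorescence between reads at 0 and 10 min after starting the reaction with 50 nM substrate. Beforehand, 10 nM polymerase had been preincubated with compound for 15 min at room temperature.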
TDP1 block: inhibitors of human tyrosyl-DNA phosphodiesterase TDP1; Q9NUW8; recombinant TDP1, AlphaScreen DNA substrate cleavage; Potency, µM (doses to about 130 µM), for the others: at the top dose activity change, negative = inhibition, most hits filed as inhibitors; 350,000 compounds, 0.28% hits; further: on the % scale 0 is the no-effect control and ±100 the full control effect; nearly all actives have a fitted effect of over 40% in size
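Here, a 5' biotin and 3' phosphotyrosine-FITC DNA oligonucleotide reports Tdp1 activity: intact substrate bridges AlphaScreen beads, while cleavage leaves a 3' phosphate and drops signal. All incubations at room temperature.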
POLB inh: DNA polymerase beta (human) inhibition; P06746; Pol beta primer extension/strand displacement, fluorescence kinetic; Potency, µM (doses to about 114 µM), inactives show at the top dose activity change, negative = inhibition, most hits filed as inhibitors; 340,000 compounds, 1.3% hits; AID 485314; further: on the % scale 0 is the no-effect control and ±100 the full control effect
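Curves were derived by four-parameter Hill fits of normalized qHTS data. The kinetic fluorescent primer-extension read was taken at 0 and 10 min after 50 nM substrate, following a 15 min room-temperature preincubation of 10 nM enzyme with compounds.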
Starred values were filed as active, the others as inactive; ? = inconclusive; nt = not tested or not shown; ! = repeats disagree; [ ] = dose if it differs, or a comment. The call rests on the fitted dose curve; in most records, active means well fitted curve in the direction sought with a large enough effect; inconclusive means small, poorly fitted or top-dose-only effect, or another doubt; inactive means no such curve, though single readings can be large; an effect the other way counts as inactive or inconclusive. Potency means the concentration at half of the fitted maximal effect.

SMILES	POLI inh	Pol eta inh	POLK inh	TDP1 block	POLB inh
Cc1ccc(C)c(NC(=O)CN2C(=O)CCc3ccccc32)c1	79µM*	-6%	?	-3%	22µM*
O=C(CN1C(=O)CC(c2ccco2)Sc2ccccc21)Nc1ccc(Br)cc1 (centres undefined)	?	-13%	?	-3%	0%
CCNc1nc(NC(C)C)nc(Nn2cnnc2)n1	118%	-9%	10%	-3%	35µM*
COc1ccc(N(CC(=O)NCc2ccccc2Cl)S(=O)(=O)c2c(C)nn(C)c2C)cc1	34%	-9%	-4%	2%	-1%
O=C(O)C1(C(=O)O)CCC1	-3%	-2%	-18%	nt	nt
O=C(Cc1ccc(S(=O)(=O)N2CCOCC2)s1)Nc1ccccc1Br	?	?	?	-8%	35µM*
Cc1cc(-c2nnc(SCC(=O)c3ccc4c(c3)OCCO4)o2)no1	54%	-13%	-7%	-3%	40µM*
COc1ccc(CN2CC[C@H]3C=CC[C@@H](C(=O)Nc4ccccc4)[C@H]3C2=O)cc1OC	?	nt	-23%	nt	nt
CC=Cc1cc2c(c(=O)o1)C(=O)C(O)C(C)O2 (centres undefined)	50µM*	?	-27%	nt	nt
CN(C)CCCNc1nc(-c2ccccc2)nc2ccccc12	18%	-23%	-1%	4%	3%
COc1ccc2nc(C)cc(SCC(=O)NNC(=O)COc3cccc4ccccc34)c2c1	?	?	-22%	-6%	13µM*
O=C(Nc1cc(Cl)cc(Cl)c1)c1cc(S(=O)(=O)NC2CCCC2)ccc1F	?	-21%	-2%[60.1 µM]	3%	?
Cc1ccc(NC(=O)CCNS(=O)(=O)c2ccc3c(c2)CCN3C(=O)C2CC2)c(Cl)c1	0%	3%	-4%[60.1 µM]	-1%	17%
CC(NC(=O)COC(=O)/C=C/c1ccc2c(c1)OCO2)c1ccccc1 (centres undefined)	3%	1%	-15%	2%	nt
CCCCNC(=O)c1sc(=S)n2c1[nH]c(=O)c1ccc(C(=O)NCCc3ccc(OC)c(OC)c3)cc12	14µM*	18µM*	?	-4%	?
COc1ccccc1/C=C/C1=NC(=C\C=C/c2ccccc2)/C(=O)O1	?	?	-14%[60.1 µM]	3%	20µM*
CCc1nc2ccc(C(=O)N3CCN(CC)CC3)cc2nc1CC	-9%	4%	-3%	nt	54%
Cc1ccc(C)c(NC(=O)NNC(=O)c2cc3ccccc3cc2O)c1	35µM*	?	?	-10%	35µM*
O=C(Nc1ccc(N2CCOCC2)c(S(=O)(=O)Nc2ccc(Cl)cc2)c1)c1ccc(=O)[nH]n1	10µM*	20µM*	?	-18%	nt
O=C(N/N=C/c1ccoc1)c1ccc(Cl)cc1	?	-2%	2%	3%	-6%
O=C(COc1ccccc1C(=O)Nc1ccccc1)Nc1cccc(Cl)c1	0%	nt	3%	nt	nt
CC/C=C1/N=C2C(=O)N(C)C(=O)N=C2N(C)N1	-19%	nt	-9%	4%	nt
CCOC(=O)C1=C(CN2CCN(c3cccc(Cl)c3)CC2)NC(=O)NC1c1ccc(Cl)cc1 (centres undefined)	0%	-13%	-1%	2%	27%
O=C(N/N=C/c1cccnc1)c1cc2c(ccc3ccccc32)o1	?	?	-41%	-5%	11µM*
CCOc1ccc(-c2ncnn2-c2sc3c(c2C#N)CCCCC3)cc1	32%	-21%	0%	3%[12.3 µM]	-2%
SMILES	POLI inh	Pol eta inh	POLK inh	TDP1 block	POLB inh
O=C(c1cc2ccccc2cc1O)N1CCN(c2ccc([N+](=O)[O-])cc2)CC1	89µM*	-10%	-27%	nt	nt
CCC1Sc2ccc(S(=O)(=O)CCC(=O)Nc3c(Cl)cc(OC)cc3OC)cc2NC1=O (centres undefined)	-7%	?	-19%	nt	79µM*
CN1CCc2nc3sc(C(=O)C45CC6CC(CC(C6)C4)C5)c(N)c3cc2C1	0%	?	?	2%	50µM*
CCC(C)(C)NC(=O)C1CCN(S(=O)(=O)c2c(C)noc2/C=C/c2ccc(C)cc2)CC1	-1%	-9%	-5%[60.1 µM]	7%	-14%
Nc1ccc(O)c(-c2nc3ccccc3s2)c1	?	?	?	?	7.9µM*
O=C(CSc1cn(CCNC(=O)c2c(F)cccc2F)c2ccccc12)Nc1ccc(F)cc1	18%	-11%	11%	5%	22%
CCOc1ccccc1NC(=O)Cn1nc(N2CCN(c3ccccc3)CC2)ccc1=O	-12%	-17%	0%	5%	5%
C#CCOCCOCCOCCNc1nc(N2CCN(C(=O)C(Cc3ccc(O)cc3)n3cc(C(N)CC(C)C)nn3)CC2)nc(N2CCN(C(=O)C(Cc3cc4ccccc4[nH]3)n3cc(C(N)C(C)CC)nn3)CC2)n1 (centres undefined)	nt	nt	nt	6%	50µM*
CCc1cccc(-n2c(C)nc3c(cnn3-c3ccc(C)c(C)c3)c2=O)c1	14%	?	-5%	0%	-23%
Cc1c2c(=O)n(-c3nc4ccccc4s3)nc-2cc(O)n1Cc1ccccc1	35µM*	45µM*	?	10%	?
COCc1ccc(CN2CCc3c([nH]c4ccccc34)C2C(C)(C)C)o1 (centres undefined)	-10%	-10%	-19%	-8%	20µM*
O=C1C=C(O)c2ccccc2C1=O	nt	nt	?	4%	nt
O=C(Nc1cccc(S(=O)(=O)N2CCOCC2)c1)c1c2c(nc3ccccc13)CCC2	45µM*	?	-38%	-2%	10µM*
C#CCOc1ccc(-c2nnc(Nc3cccc(C)c3)c3ccccc23)cc1	?	-7%	89µM*	nt	0%
CCn1c(C)nc2cc(C(=O)N/N=C/c3ccc(O)cc3)ccc21	?	-13%	-11%	8%	?
O=C(COC(=O)/C=C/c1ccco1)NC1CCCCC1	-7%	3%	-25%	50µM*	nt
CCCN(C(=O)COc1cc(=O)n(CC)c2ccccc12)c1ccc(C(C)C)cc1	-11%	-14%	-6%	1%	5%
CCOCCc1nnc(NC(=O)Cc2ccc(Br)cc2)s1	-4%	-9%	-4%	4%	89µM*
O=C(Nc1ccccc1C(=O)OCc1cc(=O)n2nc(C3CC3)sc2n1)c1cccc(Cl)c1	10%	-15%	-3%[60.1 µM]	-1%	9%
COC(=O)c1c(NC(=O)c2ccoc2C)sc2c1CCC2	?	?	?	nt	22µM*
CCOC(=O)c1c(C)c(-c2ccccc2)n(CC(=O)NCc2cccc(OC)c2)c1C	11%	-14%	-1%	5%	3%

From PubChem
